From PubChem BioAssay AID457 (Sanford-Burnham Center for Chemical Genomics, 2006)
Among all 10,000 compounds or so, about 20 (0.2%) were called active. No rule for the calls is given here. Not all results are given here.

Test: enhancers of VCAM-1 display on endothelial cells, imaging, high-content imaging, pooled HUVEC, TNFa stimulus (AID 457);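 as to augmentation: cells exposed to compound for 24 hours before fixing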
Conditions: TNFa-induced VCAM-1 immunofluorescence imaging;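 compounds tested at 5 µM in the well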

augmentation, inactive:
CS(=O)(=O)Nc1ccc(C(=O)NCc2ccco2)cc1
CCN(Cc1nc2cc(OC)c(OC)cc2c(=O)[nH]1)C(=O)c1ccc(S(=O)(=O)N(C)C)cc1
O=C(CP(=O)(c1ccccc1)c1ccccc1)N1CCCCC1
Cc1cnc(C(=O)Nc2ccc(N3CCN(C(=O)OC(C)(C)C)CC3)cc2)cn1 14.8%
COc1cccc(N2CCN(CC(=O)Nc3nnc(-c4ccccc4)s3)CC2)c1
Oc1ccc(N2CCN(C(c3ccncc3)c3nnnn3C3CCCC3)CC2)cc1 (stereo not given)
C1CCC2=NCCCN2CC1
CCOc1ccc(N(CC(=O)Nc2ccc(F)c(F)c2)S(=O)(=O)c2c(C)noc2C)cc1
COc1cc(Cl)c(C)cc1NC(=O)COC(=O)c1cnc(C)cn1
O=C(CC1CCCCC1)NCc1ccccn1
COc1ccccc1CNS(=O)(=O)c1ccc(NC(C)=O)cc1
COc1ccc(S(=O)(=O)NC2CCCCC2)c(C)c1C
Cc1nc2ccc(S(=O)(=O)NCC(=O)N3CCc4ccccc4C3)cc2s1
CCOc1ccccc1Nc1nc2ccccc2[nH]1
Cc1ccc2nc(-c3ccc4c(c3)OCCO4)cc(C(=O)O)c2c1
COc1ccc(C(=O)NCCc2nnc(SCc3nc4ccccc4c(=O)[nH]3)n2C)cc1
Cc1cc(NC(=O)c2cc3ccccc3o2)cc(C)c1OCC(=O)N1CCOCC1
Cc1c(C(=O)OCC(C)C)[nH]c2c1C(=O)CC(c1ccco1)C2 (stereo not given)
CC(NC(=O)c1ccc(F)cc1)C(c1cccs1)N1CCN(C)CC1 (stereo not given)
C=CCN1C(=O)C2(C(C#N)=C(N)Oc3n[nH]c(CCC)c32)c2ccccc21 (stereo not given)
CCOC(=O)c1c(NC(=O)OC)sc(C(=O)N(C)C)c1C
COc1ccc(N(C)C(=O)CCS(=O)(=O)c2cccc3nonc23)cc1
COc1ccc(CCNC(=O)CCN2C(=O)C3CC=CCC3C2=O)cc1OC (stereo not given)
O=C(Nc1ccccc1)c1cnc2n(c1=O)CCS2
C=CCn1cnc2c(NCc3ccccc3)ncnc21
Cc1cc(C)n(S(=O)(=O)c2cc(C(=O)O)c(Cl)cc2Cl)n1
CCOC(=O)C1=C(CN2CCOCC2)NC(=O)NC1c1cc(C)ccc1C (stereo not given)
O=C(O)CC(NC(=O)c1ccccc1NC(=O)c1ccccc1)C(=O)O (stereo not given)
COc1ccc2cc(CN(CCO)C(=O)c3ccc(Br)cc3)c(=O)[nH]c2c1
COc1cc(OC)cc(-c2nnc(SCC(=O)Nc3cc(C)on3)o2)c1
Cc1ccc(C(=O)OCC(=O)Nc2ccc3c(c2)OCO3)o1
Cc1cc2ccccc2c(=O)n1CC(=O)N(C)c1ccc(F)cc1
CC(Oc1ccccc1)C(=O)Nc1ccc(S(=O)(=O)NCC2CCCO2)cc1 (stereo not given)
Cn1c(NC(=O)c2cccc(Cn3cc(Cl)cn3)c2)nc2ccccc21
Cc1cc2c(s1)c1cnn(CC(=O)NCCc3ccccc3)c(=O)c1n2C
COc1ccc2c(c1)CCc1c(C(=O)N3CC4(C)CC3CC(C)(C)C4)noc1-2 (stereo not given)
O=C(Cn1ccc2ccccc2c1=O)NCCC(=O)N1CCN(C(=O)c2ccco2)CC1
CCN(CC)C1CCCCC1NS(=O)(=O)c1ccc(Cl)cc1 (stereo not given)
Cn1c(=O)cc(OCC(=O)N2CCN(c3cccc(C(F)(F)F)c3)CC2)c2ccccc21
COCCNC(=O)CN1CCN(C(c2ccccc2)c2ccccc2)CC1
Cc1ccc(CN2CCN(C(=O)C3CCC3)CC2)cc1
Cc1cc(NC(=O)CCOc2ccccc2)no1
COc1ccc(N2C(=O)C3CCCN3C2c2ccc(F)cc2)cc1Cl (stereo not given)
O=c1c2cnn(-c3ccccc3)c2ncn1/N=C/c1ccncc1
COC(=O)c1[nH]c2ccc(C)cc2c1NC(=O)CN1CCN(C(=O)c2ccccc2)CC1
CC1Cc2cc(/C(O)=C3/C(=O)C(=O)N(CCN4CCOCC4)C3c3cccc(O)c3)ccc2O1 (stereo not given)
Clc1ccc(-c2nnc3sc(-c4ccc(Br)o4)nn23)cc1
CCCCN(CCCNC(=O)C1CCN(S(=O)(=O)CC)CC1)c1ccccc1
CS(=O)(=O)N(CC(=O)N1CCN(c2cccc(Cl)c2)CC1)C1CCCCC1
CC1CCN(CCCNC(=O)c2coc3nc4ccccc4nc23)CC1
COc1ccc(-c2nnc(SCC#N)o2)cc1
O=C(CSc1nnnn1-c1ccc2c(c1)OCO2)NCc1cccs1
CCOC(=O)N1CCN(C(=O)c2csc3c2CCCCC3)CC1
Cc1cccc(-n2ncc3c(NCc4ccccn4)ncnc32)c1
CCCN(CCC)C(=O)c1c(C)[nH]c(C(=O)OCC)c1C
CCOC(=O)c1ccc2nc(C)c3c(c2c1)OC(C)C3 (stereo not given)
Cc1c(NC(=O)C2CCCNC2=O)c(=O)n(-c2ccccc2)n1C (stereo not given)
O=C1CC(c2ccccc2)Cc2nc(N3CCc4ccccc43)ncc21 (stereo not given)
CC(=O)N1CCN(c2ccc(S(=O)(=O)N3CCCCC3)cn2)CC1
COc1cc(OC)cc(-c2nc3cc(C)ccc3o2)c1
CC1CN(C(=O)CSc2nnc(-c3ccc(Cl)cc3)n2C)CC(C)O1 (stereo not given)
CCCOc1ccccc1NC(=O)c1ccc(N)cc1
C=CCSc1ncccc1C(=O)O
CCN(CCNC(=O)C1CCN(S(=O)(=O)CC)CC1)c1ccccc1
Cc1oc2cc3c(C(=O)OCCN(C)C)c(C)oc3cc2c1C(=O)OCCN(C)C
Cc1nc(CNS(=O)(=O)c2cccc(F)c2)cs1
CCN(CC)c1ccc2c(c1)CCCN2
Cc1onc(-c2ccccc2)c1C(=O)N1CCCSC1=Nc1ccccc1
COCCN1CCN(c2c(C)c(C)nc3cc(-c4cccc(OC)c4)nn23)CC1
C=CCN1C(=O)C2(/C(=C(\O)c3ccc4c(c3)OCCO4)C(=O)C(=O)N2CCCOC)c2ccccc21 (stereo not given)
C=CCOc1nc(N2CCCC2)nc(N2CCCC2)n1
O=C(c1cccc2c1C(=O)N(Cc1cccnc1)C2)N1CCN(c2ccccc2)CC1
Cc1nnc2ccc(N3CCC4(CC3)OCCO4)nn12
Cc1nc(CCNS(=O)(=O)c2cccs2)cs1
CC(O)CN1C(=O)C(CC(=O)Nc2ccc(Cl)cc2)SC1=Nc1ccccc1 (stereo not given)
CCn1c(SCC(=O)C(C)(C)C)nnc1-c1cnccn1
c1ccc(CCNc2ccc3nncn3n2)cc1
O=C(NCc1nc2ccccc2[nH]1)c1ccc(Cl)c(S(=O)(=O)N2CCCC2)c1
Cc1cccc(Nc2nc(N)nc(CN3CCC(C(N)=O)CC3)n2)c1C
O=C(Nc1cccc(NC(=O)c2ccco2)c1)c1ccc2c(c1)OCO2
COc1ccccc1OCCn1c(=O)sc2ccccc21
O=C(Cc1ccccc1)Nc1ccc(CN2CCOCC2)cc1
Cc1ccc2[nH]c(=O)c3cc(C(=O)NCCN4CCN(C)CC4)sc3c2c1
CCOC(=O)N1CCN(C(=O)CSc2cc(C)nc3c(-c4ccccc4OC)c(C)nn23)CC1
COc1ccc(-c2nc(C#N)c(N3CCN(c4ccccc4)CC3)o2)cc1
CC(C)CNC(=O)c1ccccc1NC(=O)c1ccc(CN2CCOCC2)cc1
CCCN1CCN(CCCNC(=O)C2CCCN(c3nc4ccc(OCC)cc4s3)C2)CC1 (stereo not given)
CC(C)N(C(=O)N1CCC(c2nc(-c3ccncc3)no2)CC1)C(C)C
O=C(CN1C(=O)CC(c2ccco2)Sc2ccccc21)Nc1ccccc1F (stereo not given)
CC(O)c1c(OCc2ccccc2)ncnc1OCc1ccccc1 (stereo not given)
O=C(O)c1cc2c(s1)CCCC2
CCOC(=O)CN1CC23C=CC(O2)C(C(=O)NC2CCCC2)C3C1=O (stereo not given)
CCOc1ccc2cc(C#N)c(SCC(=O)N3CCC(C)CC3)nc2c1
CC(=O)Nc1sc2c(c1C#N)CCCCC2
CCCOc1ccc(S(=O)(=O)NCCCN2CCOCC2)c2ccccc12
O=C(Cn1ccc2ccccc2c1=O)Nc1ccc2c(c1)OCO2
CCOCCn1cnc2sc(C(=O)Nc3nc(C)c(C(=O)OCC)s3)c(C)c2c1=O
Nc1nc2ccccc2n1C(=O)CCc1ccccc1
Cc1sc2nc(CN3CCN(S(=O)(=O)c4cccc5nonc45)CC3)[nH]c(=O)c2c1C
O=C(CN1CCC(n2nnc3ccccc32)CC1)Nc1ccc2c(c1)CCC2
O=C(Nc1ncc(Cc2ccccc2)s1)C1CCCO1 (stereo not given)
O=C(Cc1c(F)cccc1Cl)Nc1ccncc1
CCCCCCc1ccc(-c2ncc(N)cn2)cc1
CCc1nnc(NC(=O)CSc2nnc(-c3ccoc3C)n2CC(C)C)s1
COc1nc(C)ccc1-c1noc(-c2ccncc2)n1
Cc1noc(/C=C/N(C)C)c1S(=O)(=O)N1CCc2ccccc21
O=C(Nc1ccc2c(c1)OCCO2)c1cnc2n(c1=O)CCS2
Cc1[nH]nc(N=CC2=C(O)CC(C)(C)CC2=O)c1-c1ccccc1
Cc1csc(SCCn2c(N3CCCC3)nc3c2c(=O)[nH]c(=O)n3C)n1
O=C(Nc1ccccc1Cl)c1c(F)c(F)c(F)c(F)c1F
O=C(COc1nnnc2ccccc12)N1CCCc2ccccc21
CC1(C)CC(=O)c2cnc(NCc3ccco3)nc2C1
COC(=O)C1=C(C)OC(N)=C(C#N)C1c1c(C)nn(-c2ccccc2)c1Cl (stereo not given)
CCCNC(=O)c1cc(S(=O)(=O)N2CCc3ccccc32)ccc1F
O=C(CSc1ncc(-c2ccc(F)cc2)[nH]1)N1CCCCC1
CC(C)OC(=O)CSc1nnc(-c2ccc(O)cc2)n1Cc1ccccc1
CSC1CCCCC1(O)CSc1nc2c(cc1C#N)CCCC2 (stereo not given)
Cc1cc(C)cc(NC(=O)C2CCCN(c3nccc(C)n3)C2)c1 (stereo not given)
Cn1c(/C=N/n2cnnc2)nc2ccccc21
Cc1ccccc1NC(=O)C1CCN(c2cnccn2)CC1
O=C(Nc1cccnc1)Nc1ccc(F)c(Cl)c1
C(=C\c1ccccc1)/CN1CCN(Cc2ccc3c(c2)OCCO3)CC1
CCOC(=O)N1CCN(CCC(=O)c2ccc(Cl)cc2)CC1
CCOC(=O)CSc1nc2ccccc2n1CC(=O)N1CCN(c2ccccc2)CC1
COc1ccccc1C(=O)NCC(=O)Nc1ccccc1
CCC(C)(C)NC(=O)CN(C(=O)c1snc(C(N)=O)c1N)c1ccc2c(c1)OCO2
COC(=O)c1ccccc1NC(=O)C1CC(=O)N(c2ccc(F)cc2)C1 (stereo not given)
Cc1cc(Cl)c(S(=O)(=O)N2CCN(c3ccc(F)cc3)CC2)cc1OCC(N)=O
Cc1ccc(-n2nnnc2SCC(=O)N2CCN(C(=O)c3ccco3)CC2)c(C)c1
O=S(CC(O)COCc1ccc(Cl)cc1)c1ccccn1 (stereo not given)
